This is part of a sample that, as a whole, favours compounds with a hit. Of some 83,000 tested, about 20% had one in any assay.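 Treatment: one concentration, 48 hours, 96-well format. Scoring: percent growth, with anything below 10 considered active.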 The source made the active and inactive calls.
The compounds below were run on PC-3 prostate (assay: NCI-60 one-dose screen, 48 h (100 = growth as untreated, 0 = no growth, -100 = all killed)). Details: 10 µM unless noted.
Experimental: Growth inhibition of the PC-3 human tumor cell line is measured as a screen for anti-cancer activity. Cells are grown in 96 well plates and exposed to the test compound for 48 hours. Compounds are tested at a single concentration, which is 10^-5 M for most compounds. The reported endpoint is percent growth (GI% or GIPRCNT), where numbers from 0 - 100% represent growth inhibition, and numbers from -100% - 0 represent cell death. For example, a value of 40 represents 60% growth inhibition. A value of 0 means no net growth occurred over the course of the experiment. A value of -40 indicates 40% of cells at the beginning of the experiment died by the end of the experiment. A value of -100 means all cells are dead at the end of the experiment.
NCI-60 Human Tumor Cell Lines Screen was performed using the standard one-dose NCI protocol, which is described in more detail at https://dtp.cancer.gov/discovery_development/nci-60/default.htm.
Compounds with GIPRCNT values below 10 were considered active. Activity score was based on GIPRCNT using the following formula: […]
Score is 0 for GIPRCNT values of 100 or above, 50 for GIPRCNT values of 0, and 100 for GIPRCNT values of -100.
In the case of `COc1cc2oc(-c3ccc(O)cc3)cc(=O)c2c(O)c1I`, the growth is reported as 97.5% (inactive). With `COc1cc(/C=C/C(=O)CC(=O)/C=C/c2cc(Br)c(OC)c(OC)c2)cc(Br)c1OC` the growth was 105% (inactive). With `CN1CCc2cccc3c2C1Cc1ccc(O)c(O)c1-3` (stereo not given) the growth was 65.6% (inactive). In the case of `O=C1CC(c2ccsc2)c2snc(-c3ccc(Cl)cc3)c2N1` (stereo not given), the growth is reported as 24% (inactive). With `Cc1nc2cc(Nc3nc(Nc4ccc(F)cc4)nc(-c4cccs4)n3)ccc2n1Cc1ccccc1` the growth was 29.4% (inactive). In the case of `Nc1cc2[nH]c(=O)c3ccccc3c2cc1Br`, the growth is reported as 81.5% (inactive). With `O=C(N/N=C/c1ccc2c(c1)OCO2)c1cnn2c1NC(c1ccccc1)C2` (stereo not given) the growth was 50.2% (inactive). In the case of `COc1nc2c(cc1S(=O)(=O)c1ccccc1)CCc1c-2cnn1-c1ccccc1Cl`, the growth is reported as 35.9% (inactive). In the case of `COc1ccc(/C=N/OCC(O)CN2CCC(O)CC2)cc1OC1CCCC1` (stereo not given), the growth is reported as 94.7% (inactive). In the case of `COc1cccc(C2CC(=O)Nc3cc4c(cc32)OCO4)c1OC` (stereo not given), the growth is reported as 94.2% (inactive). With `COc1ccc(C2OCC(C)(C)CO2)cc1OC` the growth was 95% (inactive). In the case of `COc1ccc(-c2c3c(N)c4c(nc3nc3c2c(C)nn3-c2ccccc2)CCCCC4)cc1`, the growth is reported as 70.4% (inactive). With `COc1cccc(C2C3=C(COC3=O)N(CCO)c3cc4c(cc32)OCO4)c1` (stereo not given) the growth was 32.4% (inactive). `COc1ccc(OC2=CC(=O)c3ccc(C)nc3C2=O)cc1` was tested, and the growth was 85.2% (inactive). In the case of `FC(F)(F)c1cc(CNc2nc(Cl)ncc2Br)cc(C(F)(F)F)c1`, the growth is reported as 80.2% (inactive). `COc1cccc(OC)c1OC(=O)c1ccccc1` was tested, and the growth was 106% (inactive). `O=C(Nc1ccc(Cl)c(Cl)c1)OCn1ncc2ccc([N+](=O)[O-])cc21` was tested, and the growth was 70.9% (inactive). With `Fc1c[c-]c(-c2ccccn2)c(F)c1.Fc1c[c-]c(-c2ccccn2)c(F)c1.[Cl][Pt+].[Cl][Pt+].c1ccc([PH+](C[PH+](c2ccccc2)c2ccccc2)c2ccccc2)cc1` the growth was 14.9% (inactive). In the case of `O=C(Nc1ccc(Cl)c(Cl)c1)NC(CO)(CO)CO`, the growth is reported as 86.3% (inactive). `NC(=O)c1nc2c([nH]c1=O)CCCC2` was tested, and the growth was 101% (inactive). `COc1ccccc1CNCCCCCCCCCCCCN1C(=O)c2ccc3c4c(ccc(c24)C1=O)C(=O)N(CCCCCCCCCCCCNCc1ccccc1OC)C3=O` was tested, and the growth was 27.7% (inactive). With `CC(=O)c1cc(C)c(OC(=O)c2ccccc2)c(C)c1` the growth was 89.9% (inactive). With `O=C1/C(=C/c2ccc([N+](=O)[O-])cc2)Oc2ccc(O)cc21` the growth was 87.9% (inactive). In the case of `CSc1ccc(OC(C)=O)cc1C`, the growth is reported as 96.6% (inactive). For `CC(C)(C)[Si](C)(C)OC1[C@@H](COC(=O)NC(=O)CCl)O[C@@H](n2cnc3c(N)ncnc32)[C@H]1O[Si](C)(C)C(C)(C)C` (stereo not given in full), the growth was -59.9% (active). In the case of `COc1cc(/C=C/C(=O)C(=Cc2ccc(F)c(F)c2)C(=O)/C=C/c2ccc(O)c(OC)c2)ccc1O`, the growth is reported as 30.7% (inactive). `Cc1ccc(C(=O)Nc2ccccc2N)cc1` was tested, and the growth was 70.9% (inactive). For `Cc1cccc2c(=O)c3c(sc12)c(NCCCN)nc1ccccc13`, the growth was 34.8% (inactive). `Cc1c(C(=O)Nc2nc(-c3ccccc3)cs2)nnn1-c1ccccc1Br` was tested, and the growth was 44.8% [50 µM] (inactive). `Cc1cc(=O)[nH]n1-c1cc(Cl)ccc1N` was tested, and the growth was 106% (inactive). For `COc1c(Cl)ccc2c(-c3nc4cc(Cl)c(F)cc4s3)cc(=O)oc12`, the growth was 84.3% (inactive). In the case of `COC(=O)c1c2c(c(C)[n+]([O-])c1C)C(=O)C(NCc1ccc(O)cc1)=CC2=O`, the growth is reported as 7.51% (active). With `Nc1nc(-c2ccnc(Cl)c2)nn1-c1nc2ccccc2s1` the growth was 102% (inactive). In the case of `CCN(CC)c1ccc2c(c1)OS(=O)(=O)N=C2`, the growth is reported as 100% (inactive). For `CC(C)N1CCN(c2ccc(OC[C@H]3CO[C@](Cn4cncn4)(c4ccc(Cl)cc4Cl)O3)cc2)CC1`, the growth was 73.9% (inactive). `O=C(CC(O)c1ccccc1)Nc1ccccn1` (stereo not given) was tested, and the growth was 93.2% (inactive). With `CS(=O)(=O)Nc1cccc(C(=O)NCc2ccc(N3CCOCC3)cc2)c1` the growth was 104% (inactive). `CCOC(=O)c1[nH]c2cc(Cl)ccc2c1[C@@H](C(=O)NC(C)(C)C)N(CC)C(=O)CCCCC#Cc1cccc2c1CN(C1CCC(=O)NC1=O)C2=O` (stereo not given in full) was tested, and the growth was 11.7% (inactive). With `Cc1ccccc1-n1nnc(C(=O)Nc2nc(-c3ccccc3)c(-c3ccccc3)s2)c1C` the growth was 63.2% [50 µM] (inactive). For `CN1CCN(c2ccc3nc(-c4ccc5nc(-c6ccc(C(F)(F)F)cc6)[nH]c5c4)[nH]c3c2)CC1`, the growth was 30.2% (inactive).

Source: PubChem BioAssay (NCI)
